Dicer processing: human Dicer pre-microRNA cleavage inhibition; AID 1347074; z-score at 25 µM; 47,000 tested, 6% active; cat-ELCCA pre-miR-21 Dicer processing, chemiluminescence; active compounds read high; Q9UPY3; in the data active = z-score above about 3, passing the limit was not always enough;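 also: plate controls were vehicle for no effect and no enzyme for full effect; higher signal means more uncleaved substrate so more Dicer inhibition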
Active calls of the source: *. This is one part of a sample in which hits are shown more often than they occur.

SMILES	Dicer processing
CC12C=CC(O1)C1C(=O)N(c3ccc(N4CCOCC4)cc3)C(=O)C12 (stereo not drawn)	-0.66
CCOC(=O)c1c(NCc2cc(OC)ccc2O)sc2c1CCC2	4.1*
Cc1ccc(SC(=O)N2CCOCC2)cc1	-0.58
O=S(=O)(CS(=O)(=O)Oc1ccc(Cl)cc1Cl)Oc1ccc(Cl)cc1Cl	2.3
Cc1[nH]nc2c1C(c1ccccc1OCc1ccccc1Cl)C(C#N)=C(N)O2 (stereo not drawn)	-0.93
CC1c2ccsc2CCN1S(=O)(=O)c1ccccc1 (stereo not drawn)	3*
COCCNC(=O)C(=O)NCCCO	-1.3
O=C1CC(N2CCN(c3ccccn3)CC2)C(=O)N1c1ccc(F)cc1 (stereo not drawn)	0.49
COC(=O)c1sc(-c2ccc(Cl)cc2)cc1NC(=O)Nc1cccs1	3.4*
c1ccc2c(C3Nc4cccc5cccc(c45)N3)cccc2c1	4.4*
Nc1nc2c(-c3ccccc3)c(C(F)(F)F)sc2s1	4.2*
CSc1nsc(SCC(=O)NCc2ccco2)n1	-0.97
Cc1cc(=O)oc(C)c1C(=O)OCC(=O)c1ccc(Br)cc1	5*
Cc1ccc2oc(-c3ccc(F)cc3)c(O)c(=O)c2c1	0.72
CC(C)(C)c1ccc(OCc2ccc(C(=O)O)o2)cc1	1.1
Cc1ccc(C)n1-c1ccc(Cl)c(C(=O)O)c1	8.2*
CC(C)CC(=O)N1CCN(CC2CC=CCC2)CC1 (stereo not drawn)	1.6
CC(=O)Nc1ccc(-n2sc3c(c2=S)-c2cccc(C)c2NC3(C)C)cc1	7.9
CC(C)(C)c1ccc(S(=O)(=O)Nc2ccc(O)c(Cl)c2)cc1	2.3
CCc1ccnc(NC(=O)NS(=O)(=O)c2ccc(C)cc2)c1	5.1*
CNNC(=S)Nc1cccc(Cl)c1C	2.8
Fc1ccc(OCc2nc(-c3ccc(-n4cccc4)cc3)no2)cc1	1.1
COc1ccc(-c2c(C)nn3c(-c4ccccc4)cc(C)nc23)cc1OC	2.2
COc1ccc(S(=O)(=O)NCc2ccc3c(c2)OCO3)cc1OC	3.6*
CCCOc1ccc(C2c3c(oc4ccccc4c3=O)C(=O)N2c2nc(C)c(C)s2)cc1 (stereo not drawn)	0.2
SMILES	Dicer processing
COc1ccc(Cc2nnc(Nc3ccc(C)cc3)o2)cc1OC	1.6
CCOC(=O)CSc1nc(C2CC2)cc(-c2ccccc2)c1C#N	3.7*
CC(C)(C)NC(=O)Nc1ccc2ccccc2c1	1.1
CSc1ccccc1NC(=O)c1cnn2c1NC(c1cccs1)CC2C(F)(F)F (stereo not drawn)	2.1
C=C1SC(Nc2ccc(S(=O)(=O)N3CCCCC3)cc2)=NC12CCCCC2	-0.62
CC1(C)OC(=O)C(=Cc2ccc(-c3cc(C(F)(F)F)ccc3Cl)o2)C(=O)O1	-1.1
Cc1ccc(-c2nc3cc(N)ccc3o2)cc1N	0.6
COc1ccc(Cc2nnc(N)o2)cc1OC	0.68
N#Cc1c(N)sc2c1CCc1ccccc1-2	0.19
COc1ccc(COC(=O)C2=C(C)NC3=C(C(=O)CCC3)C2c2cc(OC)ccc2OC)cc1 (stereo not drawn)	0.31
CCOc1ccc(/C(O)=C2/C(=O)C(=O)N(CCCOC)C23C(=O)N(C)c2ccccc23)cc1 (stereo not drawn)	2.5
COc1cccc2c1OC(c1cccnc1)N1N=C(c3ccccc3O)CC21 (stereo not drawn)	-0.4
N#Cc1cccc2c1-c1ccccc1C2=O	-1.3
COc1ccc(-c2csc(Nc3ccccc3)[n+]2C)cc1	2.4
CN1C(=O)C(O)(CC(=O)c2cc(O)ccc2O)c2ccccc21 (stereo not drawn)	0.54
N#CCSc1nnc(NC(=O)c2ccccc2)s1	-0.37
COc1ccc(C2Oc3c(OC)cccc3C3CC(c4cc(OC)ccc4O)=NN32)c(OC)c1 (stereo not drawn)	2.8
CC1CCCC(N2CCN(Cc3ccc(Cl)cc3)CC2)C1 (stereo not drawn)	0.84
CCCCCOCC1CC2(CC(C)(c3csc(Nc4ccccc4)n3)OC2=O)C(=O)O1 (stereo not drawn)	-0.43
CC(C1CC1)N(C(=O)c1ccccc1)c1ccccc1 (stereo not drawn)	-1.7
CCc1ccnc(NS(=O)(=O)c2ccc(C)cc2)c1	0.38
CSc1nnc2c(n1)OC(c1ccc(N(C)C)cc1)Nc1ccccc1-2 (stereo not drawn)	23
Cn1c(=O)c2c(nc3n(-c4ccc5c(c4)OCO5)c(-c4ccccc4)cn23)n(C)c1=O	0.25
Cc1nc(-c2ccccn2)nc(N(C)Cc2ccccc2)c1Cl	0.98
COc1ccc(/C(O)=C2/C(=O)C(=O)N(CCN3CCOCC3)C23C(=O)N(C)c2ccccc23)cc1 (stereo not drawn)	3.5*
SMILES	Dicer processing
Cn1c(=O)[nH]c(=O)c2[nH]c(N(CCO)Cc3ccccc3)nc21	-0.88
CCOc1ccc2oc(C)c(C(=O)OC)c2c1	0.79
Cc1ccc(C(=O)COC(=O)c2cc(Cl)ccc2O)cc1C	4*
Cc1nnc2n1N=C(c1ccc(CC(C)C)cc1)C(C)S2 (stereo not drawn)	-0.13
C/S(=N\S(=O)(=O)c1ccccc1)c1ccccc1 (stereo not drawn)	0.38
CCC(C)N1C(=O)N(C)C2NC(=O)NC21 (stereo not drawn)	1.9
CN(C)CCNc1nc2c(c(=O)n(C)c(=O)n2C)n1CC(O)COc1ccccc1 (stereo not drawn)	-1.3
N#Cc1ccc(Sc2cccs2)c([N+](=O)[O-])c1	-1
O=C(CSc1nnnn1-c1cccc(Cl)c1)Nc1ccc2c(c1)OCO2	-0.83
O=C1CCCC(OC(=O)c2ccccc2Cl)=C1Cl	6.9
Nc1nc2c(C(=O)N3CCOCC3)nnn2c2ccccc12	0.86
Nc1nc2c(-c3ccc([N+](=O)[O-])cc3)nnn2c2ccccc12	3.9*
COc1ccc(-c2noc(COc3ccccc3)n2)cc1OC	0.69
Cc1c(-c2ccccc2)oc2ccccc2c1=O	-0.55
Cc1c(NC(=O)C2CCCCC2C(=O)O)c(=O)n(-c2ccccc2)n1C (stereo not drawn)	-0.14
O=C(Nc1ccccc1C(=O)O)OCC1c2ccccc2-c2ccccc21	5.2*
CCCCc1ccc(NCc2nc(-c3ccc(C)cc3)no2)cc1	0.17
CCn1cc(C(=O)O)c(=O)c2cnc(N3CCCC3)nc21	4.5*
CCCOc1ccc(Br)cc1C1C(C(=O)OCc2ccccc2)=C(C)Nc2nnnn21 (stereo not drawn)	1.9
O=C(NCc1cccs1)NCc1cccs1	-0.47
COc1ccc(CN2CCN(S(C)(=O)=O)CC2)cc1OC	2.2
Cc1nn(-c2ccccc2)c(C)c1C(=O)Nc1cccc(C(F)(F)F)c1	-0.51
Cc1ccc2oc(=O)n(Cc3ccc(OC(C)C)cc3)c2c1	3.2*
NC(=O)CN1C(C(=O)c2ccccc2)=C(NCc2ccccc2)c2ccccc2S1(=O)=O	0.71
CN(C)CCC(=O)c1ccc(C(C)(C)C)cc1	-1.5
SMILES	Dicer processing
Cc1ccc2nc(NC3=NCN(C(C)C)CN3)nc(C)c2c1	0.47
COc1c(Br)cc([N+](=O)[O-])c(OC)c1C(=O)NC(=O)Nc1c(Cl)cc([N+](=O)[O-])cc1Cl	1.1
Cc1ccnc(Nc2nc(-c3ccc(O)cc3)cs2)c1	4.5
COc1ccc(C2N=C(N)Nc3nc4ccccc4n32)cc1 (stereo not drawn)	-0.05
Cc1nc(-c2ccccc2)nc(SCc2c(F)cccc2Cl)c1C#N	2.2
COc1ccc(OC)c(S(=O)(=O)Nc2cc(Cl)c3oc(=O)sc3c2)c1	-0.17
CCOc1ccc(Cc2c(C)nc(N)[nH]c2=O)cc1	-0.32
CCOC(=O)c1cnc(N2CCN(c3ncc(C(=O)OCC)c(C(F)(F)F)n3)CC2)nc1C(F)(F)F	-1.1
